Laboratory results reported in PubChem BioAssay (NCATS).
Records with an inconclusive call do not appear. Active and inactive are the calls of the source. The call rests on the fitted dose curve; in most records, active means well fitted curve in the direction sought with a large enough effect; inconclusive means small, poorly fitted or top-dose-only effect, or another doubt; inactive means no such curve, though single readings can be large; an effect the other way counts as inactive or inconclusive.

How the values were obtained:
[1] = qHTS of pediatric cancer cell lines to identify multiple opportunities for drug repurposing: Primary screen for SK-N-SH cells (AID 1347098); further: nearly all actives have a fitted effect of over 65% in size; further: potency means the concentration at half of the fitted maximal effect;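 on activity change, negative = cytotoxic: DMSO served as neutral control and bortezomib at 2.3 µM as positive control; on the % scale 0 is the no-effect control and ±100 the full control effect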
Procedure, shortened: (§1)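 Cells (500-1,000/well) rested 5 h, then received compounds for 48 h; metabolically active cells were measured by CellTiter-Glo luminescence. Final concentrations spanned up to 46 µM (MIPE, 11-point) or 0.59 nM-46 µM (NPC, 8-point) in primary screens, 11-point in follow-ups.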

[2] = qHTS of pediatric cancer cell lines to identify multiple opportunities for drug repurposing: Primary screen for NB1643 cells (AID 1347099); further: nearly all actives have a fitted effect of over 50% in size; further: potency means the concentration at half of the fitted maximal effect;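 on activity change, negative = cytotoxic: plate controls were DMSO neutral control for no effect and bortezomib positive control for full effect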
Procedure, shortened: (§2)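 Plated cells (500-1,000 per well, growth media) were allowed to settle for 5 hours, treated with compound dilutions for 48 hours, then lysed with CellTiter-Glo for 15 min at room temperature before luminescence reading.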

[3] = qHTS of pediatric cancer cell lines to identify multiple opportunities for drug repurposing: Primary screen for LAN-5 cells (AID 1347100); further: potency means the concentration at half of the fitted maximal effect;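 on activity change, negative = cytotoxic: plate controls were DMSO neutral control for no effect and bortezomib positive control for full effect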
Procedure, shortened: (§3)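 Cells (500-1,000/well) in growth media were settled 5 h at 37 degrees C, then given compounds for 48 h. Viability was read as CellTiter-Glo luminescence. Primary runs used MIPE at 11 points (0.78 nM-46 µM) and NPC at 8 points (0.59 nM-46 µM); follow-ups used 11 points.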

[4] = qHTS of pediatric cancer cell lines to identify multiple opportunities for drug repurposing: Primary screen for BT-12 cells (AID 1347101); further: nearly all actives have a fitted effect of over 25% in size; further: potency means the concentration at half of the fitted maximal effect;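 on activity change, negative = cytotoxic: plate controls were DMSO for no effect and bortezomib positive control for full effect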
Procedure, shortened: as §1

[5] = qHTS of pediatric cancer cell lines to identify multiple opportunities for drug repurposing: Primary screen for OHS-50 cells (AID 1347103); further: nearly all actives have a fitted effect of over 40% in size; further: potency means the concentration at half of the fitted maximal effect
Procedure, shortened: as §1

[6] = qHTS of pediatric cancer cell lines to identify multiple opportunities for drug repurposing: Primary screen for RD cells (AID 1347104); further: nearly all actives have a fitted effect of over 55% in size; further: potency means the concentration at half of the fitted maximal effect
Procedure, shortened: as §2

[7] = qHTS of pediatric cancer cell lines to identify multiple opportunities for drug repurposing: Primary screen for Rh30 cells (AID 1347107); further: nearly all actives have a fitted effect of over 75% in size; further: potency means the concentration at half of the fitted maximal effect; on activity change, negative = cytotoxic: series mostly up to about 46 µM; on the % scale 0 is the no-effect control and ±100 the full control effect
Procedure, shortened: as §3

[8] = qHTS of pediatric cancer cell lines to identify multiple opportunities for drug repurposing: Confirmatory screen for NB1643 cells (AID 1347109); further: nearly all actives have a fitted effect of over 45% in size; further: potency means the concentration at half of the fitted maximal effect;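 on activity change, negative = cytotoxic: plate controls were DMSO for no effect and bortezomib for full effect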
Procedure, shortened: as §3

[9] = qHTS of pediatric cancer cell lines to identify multiple opportunities for drug repurposing: Confirmatory screen for A673 cells (AID 1347110);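 further: cells exposed to compound for 48 h before the viability read; nearly all actives have a fitted effect of over 65% in size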; further: potency means the concentration at half of the fitted maximal effect
Procedure, shortened: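 Forty-eight-hour viability assay. Follow-up compounds ran at 11-point dilutions; positive control bortezomib at 2.3 uM final, neutral control DMSO.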

[10] = qHTS of pediatric cancer cell lines to identify multiple opportunities for drug repurposing: Confirmatory screen for SK-N-MC cells (AID 1347111);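 further: potency means the concentration at half of the fitted maximal effect; cells exposed to compound for 48 h before the readout; nearly all actives have a fitted effect of over 70% in size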
Procedure, shortened: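 Metabolically active cells were quantified by ATP-dependent luminescence (CellTiter-Glo, 15 min at room temperature) following 48 h treatment. Cells had been plated at 500-1,000 per well and settled for 5 h beforehand.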

[11] = qHTS of pediatric cancer cell lines to identify multiple opportunities for drug repurposing: Confirmatory screen for LAN-5 cells (AID 1347113); further: nearly all actives have a fitted effect of over 65% in size; further: potency means the concentration at half of the fitted maximal effect
Procedure, shortened: as §3

[12] = qHTS of pediatric cancer cell lines to identify multiple opportunities for drug repurposing: Confirmatory screen for DAOY cells (AID 1347114); further: nearly all actives have a fitted effect of over 65% in size; further: potency means the concentration at half of the fitted maximal effect
Procedure, shortened: (§4)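 Viability measured as metabolically active cells via CellTiter-Glo luminescence following 48 hours of compound exposure, 11-point dilutions in confirmatory testing. 500-1,000 cells/well plated 5 hours before dosing; controls were DMSO and 2.3 µM bortezomib.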

[13] = qHTS of pediatric cancer cell lines to identify multiple opportunities for drug repurposing: Confirmatory screen for BT-37 cells (AID 1347117); further: nearly all actives have a fitted effect of over 55% in size; further: potency means the concentration at half of the fitted maximal effect
Procedure, shortened: as §3

[14] = qHTS of pediatric cancer cell lines to identify multiple opportunities for drug repurposing: Primary screen for MG 63 (6-TG R) cells (AID 1347105); further: nearly all actives have a fitted effect of over 50% in size; further: potency means the concentration at half of the fitted maximal effect
Procedure, shortened: as §2

[15] = qHTS of pediatric cancer cell lines to identify multiple opportunities for drug repurposing: Primary screen for Rh41 cells (AID 1347108); further: nearly all actives have a fitted effect of over 70% in size; further: potency means the concentration at half of the fitted maximal effect;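 on activity change, negative = cytotoxic: series mostly up to about 46 µM; luminescence drop marks cytotoxic hits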
Procedure, shortened: as §2

[16] = qHTS of pediatric cancer cell lines to identify multiple opportunities for drug repurposing: Primary screen for control Hh wild type fibroblast cells (AID 1347106);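 further: series mostly up to about 46 µM; on the % scale 0 is the no-effect control and ±100 the full control effect; a drop in luminescence marks cytotoxicity and a rise apparent proliferation; nearly all actives have a fitted effect of over 55% in size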
Procedure, shortened: as §3

[17] = qHTS of pediatric cancer cell lines to identify multiple opportunities for drug repurposing: Confirmatory screen for BT-12 cells (AID 1347112); further: nearly all actives have a fitted effect of over 55% in size; further: potency means the concentration at half of the fitted maximal effect
Procedure, shortened: as §3

[18] = qHTS of pediatric cancer cell lines to identify multiple opportunities for drug repurposing: Confirmatory screen for SJ-GBM2 cells (AID 1347116); further: nearly all actives have a fitted effect of over 60% in size; further: potency means the concentration at half of the fitted maximal effect
Procedure, shortened: as §4

[19] = qHTS of pediatric cancer cell lines to identify multiple opportunities for drug repurposing: Confirmatory screen for NB-EBc1 cells (AID 1347115);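 further: cells exposed to compound for 48 h before the viability read; nearly all actives have a fitted effect of over 45% in size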
Procedure, shortened: as §3

[20] = qHTS of pediatric cancer cell lines to identify multiple opportunities for drug repurposing: Primary screen for Rh18 cells (AID 1347102); further: nearly all actives have a fitted effect of over 65% in size
Procedure, shortened: as §3

O=C(Nc1ncc(-c2cc(C(F)F)nn2-c2c(Cl)cccc2Cl)s1)C1CC1
inactive: Potency [7]
active: Potency [1] 482 nM | Potency [2] 3320 nM | Potency [3] 332 nM | Potency [4] 968 nM | Potency [5] 432 nM | Potency [6] 418 nM | Potency [8] 1170 nM | Potency [9] 293 nM | Potency [10] 414 nM | Potency [11] 4650 nM | Potency [12] 329 nM | Potency [13] 1040 nM

COC(=O)Nc1ccc(-c2nc(N3CCOCC3)c3cnn(C4CCN(Cc5cccnc5)CC4)c3n2)cc1
active: Potency [1] 21500 nM | Potency [3] 14800 nM | Potency [4] 1090 nM | Potency [6] 1320 nM | Potency [14] 235 nM | Potency [15] 132 nM | Potency [9] 1310 nM | Potency [10] 1040 nM | Potency [13] 928 nM
inactive: Potency [2] | Potency [8]

CC(C)(C)c1cc(NC(=O)Nc2ccc(-c3cn4c(n3)sc3cc(OCCN5CCOCC5)ccc34)cc2)no1
inactive: Potency [1] | Potency [2] | Potency [3] | Potency [4] | Potency [16] | Potency [7] | Potency [15]
active: Potency [14] 23500 nM | Potency [8] 16500 nM | Potency [9] 585 nM | Potency [10] 10400 nM | Potency [17] 26100 nM | Potency [11] 23300 nM | Potency [18] 16500 nM | Potency [13] 18500 nM

CCc1c2c(nc3ccc(O)cc13)-c1cc3c(c(=O)n1C2)COC(=O)[C@]3(O)CC
active: Potency [1] 152 nM | Potency [2] 23.5 nM | Potency [3] 1 nM | Potency [4] 193 nM | Potency [5] 8.6 nM | Potency [6] 372 nM | Potency [14] 18.7 nM | Potency [7] 132 nM | Potency [15] 235 nM | Potency [9] 65.7 nM | Potency [17] 2610 nM | Potency [19] 1 nM
inactive: Potency [18]

CC(C)c1ccc(Cn2ccc3c4c(N)nc(NC5CC5)nc4ccc32)cc1
active: Potency [1] 21500 nM | Potency [2] 18700 nM | Potency [3] 18700 nM | Potency [4] 4320 nM | Potency [5] 4850 nM | Potency [6] 14800 nM | Potency [14] 14800 nM | Potency [7] 18700 nM | Potency [15] 3720 nM
inactive: Potency [16]

CC1COC2(CCN(c3nc(=O)c4cc(C(F)(F)F)cc([N+](=O)[O-])c4s3)CC2)O1 (stereo not drawn)
inactive: Potency [1] | Potency [2] | Potency [3] | Potency [4] | Potency [20] | Potency [5] | Potency [14] | Potency [16] | Potency [7] | Potency [15]

Clc1cccc(-c2nnnn2Cc2cccnc2)c1Cl
inactive: Potency [1] | Potency [2] | Potency [3] | Potency [4] | Potency [20] | Potency [6] | Potency [14] | Potency [16] | Potency [7] | Potency [15]

CN(C)Cc1c(C(=O)NCCOc2ccc(C(=O)NO)cc2)oc2ccccc12
active: Potency [1] 2410 nM | Potency [2] 935 nM | Potency [3] 469 nM | Potency [4] 3850 nM | Potency [6] 1870 nM | Potency [7] 4690 nM | Potency [15] 1480 nM | Potency [8] 465 nM | Potency [9] 1310 nM | Potency [10] 585 nM | Potency [17] 8270 nM | Potency [11] 928 nM | Potency [19] 1850 nM | Potency [18] 1470 nM | Potency [13] 1170 nM

COc1cccc(-c2ccc(NC(=O)C3=C(C(=O)O)CCC3)c(F)c2)c1
active: Potency [1] 24100 nM | Potency [2] 5260 nM | Potency [3] 13200 nM | Potency [4] 19300 nM | Potency [10] 2930 nM | Potency [18] 1170 nM
inactive: Potency [16] | Potency [7] | Potency [17] | Potency [11] | Potency [12]

COc1ccc(CC2c3cc(OC)c(OC)cc3CC[N+]2(C)CCC(=O)OCCCCCOC(=O)CC[N+]2(C)CCc3cc(OC)c(OC)cc3C2Cc2ccc(OC)c(OC)c2)cc1OC (stereo not drawn)
inactive: activity change, negative = cytotoxic [1] -0.106% [at 11.4 µM] | activity change, negative = cytotoxic [2] 1.38% [at 9.22 µM] | activity change, negative = cytotoxic [3] 2.36% [at 9.22 µM] | activity change, negative = cytotoxic [4] 7.29% [at 11.5 µM] | activity change, negative = cytotoxic [20] -3.1% [at 9.22 µM] | activity change, negative = cytotoxic [6] 4.63% [at 9.22 µM] | activity change, negative = cytotoxic [14] 0.923% [at 9.22 µM] | activity change, negative = cytotoxic [16] -1.39% [at 9.22 µM] | activity change, negative = cytotoxic [7] 18.3% [at 9.22 µM] | activity change, negative = cytotoxic [15] 23.2% [at 9.22 µM]

CC=C1NC(=O)[C@H]2CSSCCC=C[C@H](CC(=O)N[C@H](C(C)C)C(=O)N2)OC(=O)[C@H](C(C)C)NC1=O
active: Potency [1] 121 nM | Potency [2] 9.3 nM | Potency [3] 9.3 nM | Potency [4] 12.2 nM | Potency [20] 5.3 nM | Potency [5] 19.3 nM | Potency [7] 29.6 nM | Potency [15] 14.8 nM | Potency [10] 11700 nM
inactive: Potency [8] | Potency [9] | Potency [11] | Potency [19] | Potency [18]

CC1(C)CCC(c2ccc(Cl)cc2)=C(CN2CCN(c3ccc(C(=O)NS(=O)(=O)c4ccc(N[C@H](CCN5CCOCC5)CSc5ccccc5)c(S(=O)(=O)C(F)(F)F)c4)cc3)CC2)C1
active: Potency [1] 24100 nM | Potency [2] 9.3 nM | Potency [3] 9.3 nM | Potency [4] 15300 nM | Potency [5] 5440 nM | Potency [6] 10500 nM | Potency [14] 9350 nM | Potency [7] 9350 nM | Potency [15] 5900 nM | Potency [9] 8270 nM
inactive: Potency [16] | Potency [8] | Potency [17] | Potency [11] | Potency [19] | Potency [13]
